Molecules are shown by their SMILES. “And” between values parts separate entries of the source, which are not always exact repeats. Equal values may be shown once. Records with an inconclusive call do not appear. Entries that show only a call come without a potency. The source made the active and inactive calls. The call rests on the fitted dose curve; in most records, active means well fitted cell-killing curve with a large enough effect in the repeat runs; inconclusive means weak or mixed curves, or effect the other way; inactive means flat fitted curve, though single readings scatter.
Potency means the concentration at half of the fitted maximal effect.

The nature of the assay: qHTS RealTime-Glo MT Cell Viability Assay in HepG2 cells - 0 hour (AID 1224889). Further: nearly all actives have a fitted effect of over 50% in size. The following applies: RealTime-Glo luminescence; series mostly up to 76.8 µM. The text has this:
U.S. Tox21 Program National Center for Advancing Translational Sciences [NCATS] NIH Chemical Genomics Center [NCGC] U.S. Environmental Protection Agency [EPA] National Institutes of Environmental Health Sciences [NIEHS] National Toxicology Program [NTP] U.S. Food and Drug Administration [FDA] Tox21 Assay Overview: Measure of cell viability is critical in the cell-base assay. Analysis of cell viability is necessary for the characterization of cell responses to cytotoxic drugs and environmental stress. A RealTime-Glo MT Cell Viability Assay to monitor cell viability in real time of continues cell culture during 40 hours of compound treatment was used to screen Tox21 10K library compounds in HepG2 cells. The RealTime-Glo MT Cell Viability Assay is a nonlytic, homogeneous, bioluminescent method to measure cell viability in real time using a simple, plate-based method. The assay involves adding NanoLuc luciferase and a cell-permeant prosubstrate to cells in culture. Viable cells reduce the proprietary prosubstrate to generate a substrate for NanoLuc luciferase. This substrate diffuses from cells into the surrounding culture medium, where it is rapidly used by the NanoLuc Enzyme to produce a luminescent signal. The signal correlates with the number of viable cells, making the assay well suited for cytotoxicity studies.
Tox21 Assay Protocol Summary: The mixture of HepG2 cell suspension and reagents were dispensed at 600cells/6 ul/well in 1536-well tissue culture treated black solid bottom plates using a Multidrop dispenser. After the assay plates were incubated at a 37 C/5% CO2 incubator for 5 hours, 23 nL of compounds dissolved in DMSO, positive and negative controls was transferred to the assay plate by a pintool work station. The plates were incubated at 37 C for 40 hours. The luminescence intensity were measured at 0h, 8h, 16h, 24h, 32h and 40h time points using ViewLux plate reader during compound treatment.
As for `O=S(=O)(Oc1ccc(Cl)cc1Cl)c1ccccc1`, the Potency result is “inactive”.
For the molecule `Cc1ccc(C)c(C)c1`, the Potency result was “inactive”.
With `CC(=O)Nc1ccc(C(=O)O)cc1` the entry was “inactive”; with `CCCCCCCCCCC=CC1CC(=O)OC1=O` (stereo not given), “inactive”; with `O=[N+]([O-])c1cccc(Cl)c1`, “inactive”.
For `C/C=C(C)/C=C/C=C(C)C`, the Potency entry is “inactive”.
With `CC1(C)CC(N=C=O)CC(C)(CN=C=O)C1` (stereo not given) the entry was “inactive”.
With `Nc1cc(-c2ccncc2)c[nH]c1=O` the entry was “inactive”.
With `C=C(C)C(=O)OCCCCCC` the entry was “inactive”; with `COCC(=O)O`, “inactive”.
For `COC(=O)Nc1nc2ccc(Sc3ccccc3)cc2[nH]1`, the Potency entry is “inactive”.
With `CC(C)(N=C=O)c1cccc(C(C)(C)N=C=O)c1` the entry was “inactive”; with `O=[N+]([O-])C(CO)(CO)CO`, “inactive”.
As for `C=C(C)C(=O)OCCC[Si](OC)(OC)OC`, the entry is “inactive”; as for `OCC#CCO`, “inactive”.
With `O=C1N=C(O)CN1/N=C/c1ccc(-c2ccc([N+](=O)[O-])cc2)o1` the entry was “inactive”; with `CCCCC/C=C\C/C=C\CCCCCCCC(=O)OC`, “inactive”.
As for `Cc1cc(Cc2ccc(N)c(C)c2)ccc1N`, the Potency entry was “inactive”.
As for `CCCCCCCCCCCCOCC1CO1` (stereo not given), the entry is “inactive”; as for `CC1(C)O[C@@H]2C[C@H]3[C@@H]4C[C@H](F)C5=CC(=O)CC[C@]5(C)[C@H]4[C@@H](O)C[C@]3(C)[C@]2(C(=O)CO)O1`, 1.23 µM (active) and 2.68 µM (active); as for `C=C1C2CCC(C2)C1(C)C` (stereo not given), “inactive”.
Regarding `C=C(C)C(=O)OCCCCCCCCCCCC`, the Potency result was “inactive”.
With `OC[C@@H](O)[C@@H](O)[C@H](O)[C@@H](O)CO` the entry was “inactive”; with `COC(=O)c1ccccc1O`, “inactive”; with `CCOC(=O)[C@H](CCc1ccccc1)N[C@@H](C)C(=O)N1Cc2ccccc2C[C@H]1C(=O)O`, “inactive”.
With `O=Nc1ccc(O)cc1` the entry was “inactive”; with `CC1CC(OC(=O)c2ccccc2O)CC(C)(C)C1` (stereo not given), “inactive”; with `CC1Cc2ccccc2N1NC(=O)c1ccc(Cl)c(S(N)(=O)=O)c1` (stereo not given), “inactive”.
As for `NC(=O)NNc1ccccc1`, the entry is “inactive”.
In the case of `C=C(C)C(=O)OCC(CC)(COC(=O)C(=C)C)COC(=O)C(=C)C`, the Potency result is “inactive”.
For the molecule `O=S(=O)(O)CCS`, the Potency result is “inactive”.
With `CCCCCCCCCCCCN` the entry was “inactive”; with `CCC(C)C=O` (stereo not given), “inactive”.
With `CCCCC(CC)COC(=O)CCCCCCCC(=O)OCC(CC)CCCC` (stereo not given) the entry was “inactive”; with `C=CC(=O)OCCCCCCCC(C)C`, “inactive”.
As for `O=C(O)c1ccc([N+](=O)[O-])cc1`, the entry is “inactive”; as for `Nc1nc2ncc(CNc3ccc(C(=O)N[C@@H](CCC(=O)O)C(=O)O)cc3)nc2c(=O)[nH]1`, “inactive”.
With `CCC(=O)O`, the Potency entry was “inactive”.
As for `CCCCCCCCCC(=O)O`, the entry is “inactive”; as for `Cc1ccc(C(=O)O)o1`, “inactive”.

The values above are taken from PubChem BioAssay (Tox21).
